Measurements taken from PubChem BioAssay AID1259415 (National Center for Advancing Translational Sciences (NCATS), 2018).
In all, about 410,000 compounds went through this assay and about 18,000 (4.4%) were called active. Roughly 7% stayed inconclusive and do not appear here. What follows is part of a selection rich in actives, with near analogues and random picks from the rest. A number with no mark means an inactive call. Cut-off read from the data, not from the text of the source: active = activity change below about -60%; inconclusive = no clear call, values can overlap the other calls; inactive = above about -39%.

Experiment: qHTS Assay for inhibitors of the human cytomegalovirus (HCMV)
Details: HFF cells, HCMV-luciferase reporter, 72 h; at 57.5 µM; hits give low values
Method in brief: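 Two-dose cell screen: HFF monolayers treated with compounds and infected with luciferase-expressing HCMV at 1 PFU/cell, 72 h at 37C, then lysed for luciferase measurement.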
% is set by controls: 0 for no effect and ±100 for the full control effect.

Structure (SMILES) | activity change, negative = inhibition
CCCCN(CC)C(=O)CN(C)S(=O)(=O)c1cccc2nsnc12 | 0.246%
COc1ccc(-n2nc(C(=O)NCCc3ccc(Cl)cc3)c3c4ccccc4n(C)c3c2=O)cc1Cl | 1.81%
CCc1ccccc1N(C)C(=O)C1CCCN(c2ncnc3onc(-c4ccc(F)cc4)c23)C1 (centres undefined) | 6.75%
C=CCC1(C#N)C(=S)NC(C)=C(C(=O)OCC)C1c1ccccc1 (centres undefined) | 21.2%
Cc1c(C(=O)OC(C)C)sc(NC(=O)c2cccnc2)c1C#N | 4.66%
CCOc1ccc(-c2nnc3ccc(SC)nn23)cc1 | -19.6%
CCOc1cc2[nH]c(=O)n(Cc3ccc(C(=O)NCCCN4CCCC4=O)cc3)c(=O)c2cc1OCC | -26.6%
COc1ccc(-c2n[nH]c3c2CN(C(=O)c2ccc(F)cc2)CC3)cc1 | 0%
Cc1cc(C)n(-c2nnc(N3CCN(c4ccccc4)CC3)nn2)n1 | -11.6%
C/C(=N\NC(=O)c1cccnc1)c1ccc(-n2ccnc2)cc1 | -16.6%
COc1ccccc1NC(=O)CN(c1ccccc1OC)S(=O)(=O)c1ccccc1 | -93.1% (active)
CCOC(=O)CSC1=C(C#N)C(c2sccc2C)CC(=O)N1 (centres undefined) | -85.4% (active)
CC[C@H](C)C(=O)N[C@H]1CCCN1C(=O)/C=C/c1ccccc1 | -28.4%
CC(C)(C)NC(=O)CSc1nc(-c2ccc(F)cc2)cc(C(F)(F)F)n1 | -8.55%
Cc1nn(Cc2ccccc2)c(C)c1NS(=O)(=O)c1ccccc1 | 18.1%
Cc1cc(C)cc(NC(=O)Cc2csc(C)n2)c1 | 53.8%
CCOC(=O)c1cccc(NS(=O)(=O)c2cn(C)c(C)n2)c1 | 2.44%
OC[C@@H]1CN(Cc2ccc(-c3ccccc3)cc2)C[C@H](n2cnc3c(NC4CCCC4)ncnc32)O1 | -84.2% (active)
Cn1cnc(S(=O)(=O)Nc2ccc3c(c2)OCCO3)c1 | 30.3%
COc1ccc(CNS(=O)(=O)c2cc(Br)ccc2Br)cc1 | -5.85%
Cc1ccc(CNC(=O)Nc2nnc([C@H]3C[C@H](O)[C@@H](CO)O3)s2)cc1 | -100% (active)

Structure (SMILES) | activity change, negative = inhibition
CC(=O)c1ccc(NC(=O)c2nc3nc(C)cc(C(F)F)n3n2)cc1 | 19.3%
O=C(NNc1ccccc1Cl)C(O)(c1cccc(C(F)(F)F)c1)c1cccc(C(F)(F)F)c1 | -100% (active)
Cc1ccc(N2CC(c3nnc(Cc4ccccc4Cl)o3)CC2=O)cc1 (centres undefined) | -8.78%
CC[C@@H](C)[C@H](NC(=O)CCc1c(C)c2cc3c4c(oc3c(C)c2oc1=O)CCCC4)C(=O)O | -33.8%
COC(=O)c1cc(NC(=O)CCc2c(C)nc3c4c(C)cc(C)nc4nn3c2C)cc(C(=O)OC)c1 | 8.7%
C/C(=C/c1ccccc1)C(=O)N1CCN(c2ccccc2)CC1 | -16.3%
CCOc1ccc(Cl)cc1-c1cc(C(=O)NCc2cccs2)[nH]n1 | 8.26%
CCCc1cc(=O)oc2c(C)c(O)c(CN3CCCCC3)cc12 | -20.3%
Cc1ccccc1CSCCNC(=O)c1ccc(Cl)c(S(=O)(=O)N2CCOCC2)c1 | -33.1%
COc1cc(OC)cc(-c2c(C#Cc3ccsc3)c3cc(-c4ccc(SC)cc4)ccc3n2C)c1 | -6.32%
Cc1ccc(CN2C(=O)SC(Nc3ccccc3)C2=O)cc1 (centres undefined) | 4.93%
O=C(Nc1ccc(OC(F)(F)F)cc1)c1cc2c(=O)n3ccccc3nc2s1 | -5.91%
CC(C)CCOc1ccc(C(=O)C[N+]2(C)CCOCC2)cc1 | -4.43%
CCOc1ccc(N(Cc2ccccc2)C(=O)c2nc(SCC)ncc2Cl)cc1 | -68.2% (active)
Cc1cccc(-n2nc3c(c2NC(=O)c2ccc(Br)o2)CSC3)c1C | 14.4%
O=S(=O)(NCC(c1ccco1)N1CCOCC1)c1cc(F)ccc1F (centres undefined) | 10.6%
COc1ccc(S(=O)(=O)N2CCCCC2c2cc(C(=O)NCc3ccc(F)cc3)no2)cc1 (centres undefined) | -15%
COc1ccc(-c2nc(CS(=O)(=O)CC(=O)NCc3cccc(Br)c3)c(C)o2)cc1 | 5.73%
CCN(CCCNC(=O)c1cc2c(=O)n(CC)c3ccccc3c2s1)Cc1ccccc1 | -82.5% (active)
Cc1oc2c(c1C(=O)N1CCOCC1)C(=O)c1ccccc1C2=O | -101% (active)
Cc1nc2sc3c(c2c(=O)n1NC(=O)CCl)CCCC3 | -63.7% (active)

Structure (SMILES) | activity change, negative = inhibition
Cc1cc(C(=O)Nc2cccc(C(F)(F)F)c2)c2c(C)nn(-c3cccc(F)c3)c2n1 | -98.1% (active)
CC1COc2ccccc2N1S(=O)(=O)c1ccccc1 (centres undefined) | -16.1%
COC(=O)c1ccc(CSc2nnc(N)s2)o1 | -25.6%
COc1ccc(N2CCN(S(=O)(=O)c3cc(Br)cnc3N)CC2)cc1 | 19.7%
CCN(C(=O)c1ccc(Br)cc1)c1ccccc1 | 7.23%
CC(C)(C)OC(=O)N1CCC(c2c(C(=O)NCCc3ccsc3)cnn2-c2ccc(F)cc2F)CC1 | 0%
CC(=O)c1ccc(NC(c2ccc(F)cc2)c2nnc(-c3ccccc3)o2)cc1 (centres undefined) | 16.8%
Cc1cc(C)n(CC(=O)Nc2ccc([N+](=O)[O-])cc2)n1 | -4.15%
CCOC(=O)C1=C(c2ccccc2)Nc2ncnn2C1c1ccc(Cl)cc1 (centres undefined) | -113% (active)
CCC(C)Cn1c(O)cc2nn(-c3nc4ccccc4s3)c(=O)c-2c1C (centres undefined) | -80.3% (active)
CCC(=O)NC(NCC1CCCO1)C(Cl)(Cl)Cl (centres undefined) | -10.5%
COc1ccc(CCC(=O)NCCc2csc(-c3ccc(Cl)cc3)n2)cc1 | 7.81%
Cc1ccc(C)c(-n2c(SCC(=O)O)nc3sc4c(c3c2=O)CCCC4)c1 | -26%
Cc1nn2c(=O)cc(COC(=O)CNC(=O)c3ccc(F)cc3)nc2s1 | -0.933%
CCOC(=O)c1cc2cc(-c3c(C(=O)OCC)oc4cc(O)cc(O)c4c3=O)ccc2o1 | -2.73%
Cn1nc(-c2ccccc2)c(-c2ccccc2)c(C(=O)Nc2ccc(S(N)(=O)=O)cc2)c1=O | 6.63%
CCOC(=O)CNc1nc(Cl)nc(Nc2ccc(OC)cc2OC)n1 | -6.89%
CCOC(=O)c1oc2c(CN3CCN(C)CC3)c(O)ccc2c(=O)c1-c1ccc(Br)cc1 | -37.4%
Cc1ccccc1-n1c(=O)c2ccccc2n(Cc2ccc(F)cc2)c1=O | -13.5%
COC(=O)CNC(c1ccccc1Cl)c1cc(Br)ccc1NC(=O)CCN1CCOCC1 (centres undefined) | -21.3%
COc1ccc(C(CNCC(=O)Nc2ccccc2F)N(C)C)cc1 (centres undefined) | 8.02%

Structure (SMILES) | activity change, negative = inhibition
COc1ccccc1C1CCN(C(=S)Nc2ccc(Br)cc2)CC1 | 2.47%
COc1ccc(C(=O)NC2CC(C)(C)Cc3c2cnn3-c2ccccc2)c(OC)c1 (centres undefined) | -62.5% (active)
O=C(NCc1cccc(C(F)(F)F)c1)c1cccc(S(=O)(=O)N2CCN(Cc3ccccc3)CC2)c1 | 0.707%
CCOC(=O)c1ccc(NC(=O)CC2C(=O)N(c3ccccc3)C(=O)N2Cc2cccs2)cc1 (centres undefined) | 16.8%
Cc1ccc(NC(=O)COC(=O)CNC(=O)c2ccc(Cl)cc2Cl)cc1S(=O)(=O)N1CCOCC1 | -100% (active)
CCc1ccccc1N1CC(c2nc3ccccc3n2CCCCOc2ccccc2)CC1=O (centres undefined) | -4.32%
COc1ccc(C)cc1Nc1nc2ccccc2c2nnc(C)n12 | 18.4%
COc1cccc(Cn2c(SCc3ccc(C(=O)N4CCC(C)CC4)cc3)nc3ccncc32)c1 | -13.1%
COC(=O)c1ccc(NC(=O)c2cnn(-c3ccc(Cl)cc3)c2C2CCN(C(=O)OC(C)(C)C)CC2)cc1 | 0% (active)
COCCn1cnnc1SCC(=O)Nc1cccc(S(=O)(=O)N2CCCCC2)c1 | -23.6%
COc1cc(Cl)c(C)cc1Nc1nnc(-n2nc(C)cc2C)c2ccccc12 | 16.8%
c1c2c(cc3sc(N4CCCCC4)nc13)OCCO2 | -64.2% (active)
Cn1c(SCC(=O)N2CCCc3ccccc32)ncc(C(=O)Nc2ccc(F)cc2)c1=O | -28.8%
O=C(Cn1c(-c2cccs2)cc2ccccc21)NCCc1ccc(Cl)cc1 | -112% (active)
CC(=O)c1cccc(OCC(=O)OCC(=O)Nc2cc(S(=O)(=O)N3CCCCC3)ccc2C)c1 | 9.96%
COc1ccccc1OCC(=O)Nc1nnc2n1CCS2 | 1.36%
COC1=CC=C2[C@H]3Cc4ccc(OC)c5c4[C@@]2(CCN3C)C1O5 (some centres undefined) | 23.5%
COc1cc(C(C(=O)NC2CCCC2)N(Cc2ccccc2)C(=O)c2snc(C(N)=O)c2N)ccc1O (centres undefined) | -99.2% (active)
CCC(=O)c1ccc(OCC(=O)N2CCN(CC(=O)Nc3ccc(C)cc3)CC2)cc1 | 6.75%
CN(C)C1=NC[C@H](Cc2ccccc2)N1CCc1ccc(F)cc1 | -5.86%
Cc1nc2ccccn2c(=O)c1NC(=O)c1c(F)cccc1F | -14.4%
